Assay [1] deals with T1, Serine/threonine-protein kinase TBK1 (Homo sapiens) (UniProt Q9UHD2).
T1 sequence (whole entry): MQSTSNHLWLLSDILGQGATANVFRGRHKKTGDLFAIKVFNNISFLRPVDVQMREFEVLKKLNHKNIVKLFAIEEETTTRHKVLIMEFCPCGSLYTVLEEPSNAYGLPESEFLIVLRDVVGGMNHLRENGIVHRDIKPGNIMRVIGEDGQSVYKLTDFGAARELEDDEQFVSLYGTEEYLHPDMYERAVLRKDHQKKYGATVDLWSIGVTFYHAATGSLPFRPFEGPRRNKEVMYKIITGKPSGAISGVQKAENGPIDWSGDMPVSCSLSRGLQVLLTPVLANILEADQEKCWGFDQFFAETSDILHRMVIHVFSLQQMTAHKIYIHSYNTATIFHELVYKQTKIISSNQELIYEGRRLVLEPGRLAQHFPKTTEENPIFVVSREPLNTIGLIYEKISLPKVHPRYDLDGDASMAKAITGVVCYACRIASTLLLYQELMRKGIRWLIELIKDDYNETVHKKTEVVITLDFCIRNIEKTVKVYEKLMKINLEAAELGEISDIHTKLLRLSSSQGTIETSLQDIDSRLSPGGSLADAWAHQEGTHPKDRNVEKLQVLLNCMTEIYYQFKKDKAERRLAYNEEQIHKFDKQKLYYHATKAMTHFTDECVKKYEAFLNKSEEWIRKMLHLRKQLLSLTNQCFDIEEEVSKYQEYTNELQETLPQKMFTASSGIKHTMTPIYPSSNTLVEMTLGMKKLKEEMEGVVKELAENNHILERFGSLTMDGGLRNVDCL
The conditions noted are these: at 10 µM.

In assay [2] the target is T2, Inhibitor of nuclear factor kappa-B kinase subunit alpha (Homo sapiens) (UniProt O15111).
T2 sequence (whole entry): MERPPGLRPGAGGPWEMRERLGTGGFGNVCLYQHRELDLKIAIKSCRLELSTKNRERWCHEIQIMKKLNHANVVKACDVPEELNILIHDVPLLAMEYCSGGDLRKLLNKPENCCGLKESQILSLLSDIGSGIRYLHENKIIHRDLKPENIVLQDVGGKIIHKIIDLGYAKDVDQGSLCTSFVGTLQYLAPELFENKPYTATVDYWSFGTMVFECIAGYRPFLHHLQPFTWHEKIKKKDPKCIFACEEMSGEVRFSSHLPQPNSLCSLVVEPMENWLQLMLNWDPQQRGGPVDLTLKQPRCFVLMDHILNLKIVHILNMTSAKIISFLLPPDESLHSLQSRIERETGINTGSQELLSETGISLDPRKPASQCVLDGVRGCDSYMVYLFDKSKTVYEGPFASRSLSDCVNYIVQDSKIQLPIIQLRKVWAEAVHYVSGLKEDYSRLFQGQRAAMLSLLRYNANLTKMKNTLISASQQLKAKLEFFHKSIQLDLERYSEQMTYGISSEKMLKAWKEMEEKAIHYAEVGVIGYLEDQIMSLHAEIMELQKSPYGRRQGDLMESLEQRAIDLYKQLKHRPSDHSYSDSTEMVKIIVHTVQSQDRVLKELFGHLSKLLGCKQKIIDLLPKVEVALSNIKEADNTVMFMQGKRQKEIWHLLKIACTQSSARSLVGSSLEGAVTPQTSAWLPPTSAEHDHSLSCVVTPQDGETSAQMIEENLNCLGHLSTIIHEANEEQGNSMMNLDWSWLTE
The settings on record: at 1 µM.

Assay [3] has as its target T2, Inhibitor of nuclear factor kappa-B kinase subunit alpha (Homo sapiens). The conditions noted are these: at 10 µM.
Assay [4] deals with Insulin receptor (Homo sapiens) (UniProt P06213). The conditions noted are these: at 1 µM.
Sequence of Insulin receptor (Homo sapiens) (P06213 28-758 limits assumed): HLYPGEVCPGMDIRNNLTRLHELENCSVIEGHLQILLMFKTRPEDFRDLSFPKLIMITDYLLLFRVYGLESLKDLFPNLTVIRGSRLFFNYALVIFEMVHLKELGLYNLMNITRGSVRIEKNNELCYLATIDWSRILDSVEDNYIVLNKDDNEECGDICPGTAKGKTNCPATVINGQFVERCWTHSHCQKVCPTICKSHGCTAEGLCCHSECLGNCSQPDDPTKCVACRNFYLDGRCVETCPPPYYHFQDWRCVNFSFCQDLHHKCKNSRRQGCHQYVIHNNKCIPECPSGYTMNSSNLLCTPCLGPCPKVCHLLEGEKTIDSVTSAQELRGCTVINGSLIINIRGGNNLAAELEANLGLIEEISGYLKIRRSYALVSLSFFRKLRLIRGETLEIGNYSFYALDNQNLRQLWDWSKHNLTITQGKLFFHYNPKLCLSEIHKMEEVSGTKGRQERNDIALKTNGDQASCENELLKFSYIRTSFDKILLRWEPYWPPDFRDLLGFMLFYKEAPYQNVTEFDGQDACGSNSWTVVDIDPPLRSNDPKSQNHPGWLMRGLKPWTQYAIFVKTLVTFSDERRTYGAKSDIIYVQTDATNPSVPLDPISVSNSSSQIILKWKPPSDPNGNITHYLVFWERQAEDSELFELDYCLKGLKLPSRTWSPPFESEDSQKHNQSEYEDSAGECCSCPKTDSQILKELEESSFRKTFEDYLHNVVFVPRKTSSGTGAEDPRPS
Sequence of Insulin receptor (Homo sapiens) (P06213 763-1382 limits assumed): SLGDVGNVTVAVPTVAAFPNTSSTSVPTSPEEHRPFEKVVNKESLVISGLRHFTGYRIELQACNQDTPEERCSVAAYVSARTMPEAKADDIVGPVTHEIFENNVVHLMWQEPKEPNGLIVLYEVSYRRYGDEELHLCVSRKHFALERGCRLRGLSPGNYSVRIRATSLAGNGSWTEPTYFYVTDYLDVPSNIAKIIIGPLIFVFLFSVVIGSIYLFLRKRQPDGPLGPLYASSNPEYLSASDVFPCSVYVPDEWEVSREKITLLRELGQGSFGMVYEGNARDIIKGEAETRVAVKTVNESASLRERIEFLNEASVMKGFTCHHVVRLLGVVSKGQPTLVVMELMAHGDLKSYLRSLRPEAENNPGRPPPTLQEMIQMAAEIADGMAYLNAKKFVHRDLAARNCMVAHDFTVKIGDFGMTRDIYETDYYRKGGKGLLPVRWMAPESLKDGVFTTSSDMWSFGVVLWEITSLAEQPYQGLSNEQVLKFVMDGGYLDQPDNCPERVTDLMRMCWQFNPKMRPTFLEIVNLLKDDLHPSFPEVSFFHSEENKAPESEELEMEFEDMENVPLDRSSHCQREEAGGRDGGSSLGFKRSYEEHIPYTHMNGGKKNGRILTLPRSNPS
The target is the same in assay [5]. The settings on record: at 10 µM.
Assay [6] shares this target. The settings on record: at 1 µM. The source holds these as a separate data set.
For assay [7] the target is unchanged. The conditions noted are these: at 10 µM. This is another data set of the same source.
Assay [8] has as its target T3, Interleukin-1 receptor-associated kinase 4 (Homo sapiens) (UniProt Q9NWZ3).
T3 sequence (whole entry): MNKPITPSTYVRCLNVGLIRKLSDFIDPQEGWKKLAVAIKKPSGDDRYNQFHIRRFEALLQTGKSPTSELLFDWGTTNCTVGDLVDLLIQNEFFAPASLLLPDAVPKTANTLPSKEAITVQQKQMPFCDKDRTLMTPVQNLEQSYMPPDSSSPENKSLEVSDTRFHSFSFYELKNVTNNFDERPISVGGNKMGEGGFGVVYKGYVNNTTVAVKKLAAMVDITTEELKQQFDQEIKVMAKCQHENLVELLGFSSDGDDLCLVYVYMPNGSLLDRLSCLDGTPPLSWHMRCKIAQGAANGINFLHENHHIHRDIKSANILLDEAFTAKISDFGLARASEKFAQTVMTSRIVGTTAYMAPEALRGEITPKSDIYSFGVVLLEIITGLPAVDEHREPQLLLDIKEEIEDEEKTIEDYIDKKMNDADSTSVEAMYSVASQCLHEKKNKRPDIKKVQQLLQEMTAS
The settings on record: at 10 µM.

Assay [9] deals with Insulin receptor-related protein (Homo sapiens) (UniProt P14616). The settings on record: at 1 µM.
Sequence of Insulin receptor-related protein (Homo sapiens) (P14616 27-742 limits assumed): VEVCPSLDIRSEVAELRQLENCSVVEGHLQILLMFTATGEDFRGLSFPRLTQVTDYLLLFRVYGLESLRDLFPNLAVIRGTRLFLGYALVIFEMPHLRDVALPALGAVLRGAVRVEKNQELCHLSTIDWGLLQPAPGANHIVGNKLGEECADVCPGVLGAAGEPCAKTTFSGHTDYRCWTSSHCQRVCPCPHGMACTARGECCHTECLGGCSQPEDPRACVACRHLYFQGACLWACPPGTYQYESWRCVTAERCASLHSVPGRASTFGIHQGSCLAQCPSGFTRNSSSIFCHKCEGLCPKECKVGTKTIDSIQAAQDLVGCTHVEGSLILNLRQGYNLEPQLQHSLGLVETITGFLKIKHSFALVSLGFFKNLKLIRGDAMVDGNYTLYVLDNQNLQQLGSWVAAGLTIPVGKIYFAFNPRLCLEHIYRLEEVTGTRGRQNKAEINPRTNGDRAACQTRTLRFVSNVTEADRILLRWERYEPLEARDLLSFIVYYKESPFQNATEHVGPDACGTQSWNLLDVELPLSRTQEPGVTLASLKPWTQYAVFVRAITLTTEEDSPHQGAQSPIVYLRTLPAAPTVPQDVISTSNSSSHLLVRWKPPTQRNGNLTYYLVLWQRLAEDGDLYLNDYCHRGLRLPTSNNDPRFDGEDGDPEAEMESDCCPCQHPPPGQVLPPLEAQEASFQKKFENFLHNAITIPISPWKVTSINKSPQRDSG
Sequence of Insulin receptor-related protein (Homo sapiens) (P14616 747-1297 limits assumed): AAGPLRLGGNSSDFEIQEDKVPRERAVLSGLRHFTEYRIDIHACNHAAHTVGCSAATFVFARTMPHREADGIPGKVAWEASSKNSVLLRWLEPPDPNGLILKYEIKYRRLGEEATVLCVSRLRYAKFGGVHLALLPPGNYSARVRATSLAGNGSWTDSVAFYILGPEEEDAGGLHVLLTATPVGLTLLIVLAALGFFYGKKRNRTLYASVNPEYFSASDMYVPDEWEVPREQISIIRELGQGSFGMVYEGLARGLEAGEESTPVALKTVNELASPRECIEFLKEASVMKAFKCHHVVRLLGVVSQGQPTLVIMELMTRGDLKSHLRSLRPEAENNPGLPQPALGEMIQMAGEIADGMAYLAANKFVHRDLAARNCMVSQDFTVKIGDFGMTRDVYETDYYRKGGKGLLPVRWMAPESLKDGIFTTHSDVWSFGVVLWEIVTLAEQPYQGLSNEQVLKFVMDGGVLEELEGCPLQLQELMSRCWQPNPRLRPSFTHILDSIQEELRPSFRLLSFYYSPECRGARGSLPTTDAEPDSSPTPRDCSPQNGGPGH
Assay [10] shares this target. The settings on record: at 10 µM.
For assay [11], the target named is T4, TGF-beta receptor type-1 (Homo sapiens) (UniProt P36897).
T4 sequence (whole entry): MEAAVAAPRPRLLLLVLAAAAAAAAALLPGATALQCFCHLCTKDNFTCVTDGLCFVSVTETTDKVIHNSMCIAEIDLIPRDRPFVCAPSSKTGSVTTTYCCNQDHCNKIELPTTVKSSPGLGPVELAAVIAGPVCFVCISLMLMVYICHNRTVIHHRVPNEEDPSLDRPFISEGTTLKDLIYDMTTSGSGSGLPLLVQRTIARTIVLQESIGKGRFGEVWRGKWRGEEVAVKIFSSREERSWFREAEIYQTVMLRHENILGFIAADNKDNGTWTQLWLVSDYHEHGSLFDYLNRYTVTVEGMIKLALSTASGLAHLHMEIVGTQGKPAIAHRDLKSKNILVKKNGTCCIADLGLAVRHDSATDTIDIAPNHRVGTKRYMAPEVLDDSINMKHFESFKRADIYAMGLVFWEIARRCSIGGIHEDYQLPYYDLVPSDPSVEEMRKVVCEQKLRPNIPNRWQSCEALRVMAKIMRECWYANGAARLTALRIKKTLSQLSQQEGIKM
The settings on record: at 10 µM.

The target in assay [12] is T4, TGF-beta receptor type-1 (Homo sapiens). The settings on record: at 1 µM.
For assay [13], the target named is Insulin-like growth factor 1 receptor (Homo sapiens) (UniProt P08069). The conditions noted are these: at 1 µM.
Sequence of Insulin-like growth factor 1 receptor (Homo sapiens) (P08069 31-736 limits assumed): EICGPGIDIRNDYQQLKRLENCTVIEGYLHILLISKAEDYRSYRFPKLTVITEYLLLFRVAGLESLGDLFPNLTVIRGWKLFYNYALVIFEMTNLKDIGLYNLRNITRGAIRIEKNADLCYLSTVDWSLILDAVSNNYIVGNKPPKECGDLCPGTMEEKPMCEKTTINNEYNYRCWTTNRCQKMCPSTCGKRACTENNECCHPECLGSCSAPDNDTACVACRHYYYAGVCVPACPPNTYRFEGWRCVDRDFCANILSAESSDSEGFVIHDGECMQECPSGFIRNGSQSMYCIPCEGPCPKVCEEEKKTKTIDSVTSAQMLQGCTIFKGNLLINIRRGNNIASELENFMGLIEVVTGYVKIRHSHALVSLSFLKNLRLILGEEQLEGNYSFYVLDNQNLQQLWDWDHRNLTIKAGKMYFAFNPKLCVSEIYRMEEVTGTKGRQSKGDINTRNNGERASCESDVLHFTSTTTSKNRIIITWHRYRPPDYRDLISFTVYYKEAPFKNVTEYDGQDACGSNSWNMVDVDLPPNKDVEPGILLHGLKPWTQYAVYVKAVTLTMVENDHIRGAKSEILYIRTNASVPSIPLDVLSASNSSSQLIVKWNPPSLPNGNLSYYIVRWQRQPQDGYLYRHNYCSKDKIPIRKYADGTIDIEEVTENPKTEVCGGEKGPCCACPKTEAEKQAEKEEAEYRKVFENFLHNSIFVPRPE
Sequence of Insulin-like growth factor 1 receptor (Homo sapiens) (P08069 741-1367 limits assumed): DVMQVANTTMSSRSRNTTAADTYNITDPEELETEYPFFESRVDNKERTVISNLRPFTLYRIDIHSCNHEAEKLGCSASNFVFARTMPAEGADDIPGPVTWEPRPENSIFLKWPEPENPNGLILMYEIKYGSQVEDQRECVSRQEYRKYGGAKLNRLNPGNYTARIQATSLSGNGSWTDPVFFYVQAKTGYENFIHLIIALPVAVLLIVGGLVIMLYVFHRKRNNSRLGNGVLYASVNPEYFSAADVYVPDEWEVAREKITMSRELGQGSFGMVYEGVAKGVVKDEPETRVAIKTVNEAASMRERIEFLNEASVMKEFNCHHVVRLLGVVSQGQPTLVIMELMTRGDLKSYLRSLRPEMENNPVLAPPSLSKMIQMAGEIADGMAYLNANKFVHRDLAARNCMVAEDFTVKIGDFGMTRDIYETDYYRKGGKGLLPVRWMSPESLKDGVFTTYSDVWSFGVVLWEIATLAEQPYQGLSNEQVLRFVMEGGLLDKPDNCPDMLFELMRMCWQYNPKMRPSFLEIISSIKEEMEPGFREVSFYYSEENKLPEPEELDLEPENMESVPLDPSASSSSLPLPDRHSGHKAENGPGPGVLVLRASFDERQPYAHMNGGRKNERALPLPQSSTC
Assay [14] has the same target. The conditions noted are these: at 10 µM.
The target in assay [15] is T5, Inhibitor of nuclear factor kappa-B kinase subunit beta (Homo sapiens) (UniProt O14920).
T5 sequence (whole entry): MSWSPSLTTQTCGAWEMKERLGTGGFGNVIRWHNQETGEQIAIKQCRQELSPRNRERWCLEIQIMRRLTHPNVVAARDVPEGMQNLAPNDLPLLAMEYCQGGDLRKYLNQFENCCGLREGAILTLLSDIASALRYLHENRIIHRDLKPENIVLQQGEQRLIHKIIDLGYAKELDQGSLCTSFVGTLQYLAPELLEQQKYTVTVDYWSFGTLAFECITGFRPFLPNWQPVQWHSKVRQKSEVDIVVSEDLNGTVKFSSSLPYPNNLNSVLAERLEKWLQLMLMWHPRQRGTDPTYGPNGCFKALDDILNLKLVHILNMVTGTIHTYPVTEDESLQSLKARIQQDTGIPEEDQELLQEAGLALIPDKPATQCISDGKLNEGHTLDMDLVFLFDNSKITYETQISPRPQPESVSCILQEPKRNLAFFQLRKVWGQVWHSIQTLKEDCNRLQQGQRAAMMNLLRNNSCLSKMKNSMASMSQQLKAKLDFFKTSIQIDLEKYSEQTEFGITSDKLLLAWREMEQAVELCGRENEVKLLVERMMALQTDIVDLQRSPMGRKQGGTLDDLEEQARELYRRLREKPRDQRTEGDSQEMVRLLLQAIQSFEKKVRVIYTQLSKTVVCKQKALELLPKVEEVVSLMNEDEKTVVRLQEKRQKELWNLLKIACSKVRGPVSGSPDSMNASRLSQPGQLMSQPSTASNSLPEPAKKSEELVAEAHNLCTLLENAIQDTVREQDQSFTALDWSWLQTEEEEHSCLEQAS
The conditions noted are these: at 1 µM.

Assay [16] deals with T5, Inhibitor of nuclear factor kappa-B kinase subunit beta (Homo sapiens). The settings on record: at 10 µM.
For assay [17], the target named is Interleukin-1 receptor-associated kinase 1 (Homo sapiens) (UniProt P51617). The settings on record: at 1 µM.
Sequence of Interleukin-1 receptor-associated kinase 1 (Homo sapiens) (P51617 whole entry, looked up): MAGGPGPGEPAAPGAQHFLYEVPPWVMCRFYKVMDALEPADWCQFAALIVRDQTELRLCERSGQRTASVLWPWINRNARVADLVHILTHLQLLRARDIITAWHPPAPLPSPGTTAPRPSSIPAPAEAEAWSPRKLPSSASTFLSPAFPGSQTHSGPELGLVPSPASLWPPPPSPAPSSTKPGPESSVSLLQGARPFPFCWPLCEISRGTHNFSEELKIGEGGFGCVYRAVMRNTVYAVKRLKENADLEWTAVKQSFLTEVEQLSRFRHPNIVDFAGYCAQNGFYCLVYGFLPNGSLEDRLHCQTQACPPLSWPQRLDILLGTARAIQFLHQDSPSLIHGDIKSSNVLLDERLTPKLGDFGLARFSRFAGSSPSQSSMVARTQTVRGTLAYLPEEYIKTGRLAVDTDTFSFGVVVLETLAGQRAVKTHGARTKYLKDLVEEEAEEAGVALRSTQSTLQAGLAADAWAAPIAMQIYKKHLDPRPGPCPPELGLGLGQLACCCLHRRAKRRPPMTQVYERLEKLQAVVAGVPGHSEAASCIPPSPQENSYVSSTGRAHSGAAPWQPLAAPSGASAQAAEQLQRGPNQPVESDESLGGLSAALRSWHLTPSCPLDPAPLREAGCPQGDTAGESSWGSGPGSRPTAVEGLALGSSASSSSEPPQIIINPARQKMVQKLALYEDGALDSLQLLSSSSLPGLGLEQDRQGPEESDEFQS
Assay [18] shares this target. The settings on record: at 10 µM.
The target in assay [19] is T6, Tyrosine-protein kinase ITK/TSK (Homo sapiens) (UniProt Q08881).
T6 sequence (whole entry): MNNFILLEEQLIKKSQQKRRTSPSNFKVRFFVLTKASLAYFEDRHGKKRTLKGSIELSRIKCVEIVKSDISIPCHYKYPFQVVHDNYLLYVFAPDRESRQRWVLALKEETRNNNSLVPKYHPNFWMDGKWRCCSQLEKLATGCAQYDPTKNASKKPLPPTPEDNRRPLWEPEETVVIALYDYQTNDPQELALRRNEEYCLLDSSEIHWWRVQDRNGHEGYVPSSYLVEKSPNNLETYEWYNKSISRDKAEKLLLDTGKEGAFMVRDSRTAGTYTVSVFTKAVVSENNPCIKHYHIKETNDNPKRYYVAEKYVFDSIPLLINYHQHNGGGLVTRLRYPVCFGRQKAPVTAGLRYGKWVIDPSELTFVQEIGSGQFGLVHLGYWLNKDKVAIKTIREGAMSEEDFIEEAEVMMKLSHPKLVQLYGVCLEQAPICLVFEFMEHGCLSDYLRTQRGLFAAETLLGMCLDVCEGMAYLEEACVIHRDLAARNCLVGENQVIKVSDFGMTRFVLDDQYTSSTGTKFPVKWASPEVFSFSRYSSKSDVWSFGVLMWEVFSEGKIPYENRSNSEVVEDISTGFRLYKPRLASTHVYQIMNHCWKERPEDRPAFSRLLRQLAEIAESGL
The conditions noted are these: at 1 µM.

Assay [20] has as its target T3, Interleukin-1 receptor-associated kinase 4 (Homo sapiens). The settings on record: at 1 µM.

Structures are written as SMILES.

In general, residual activity refers to the signal under treatment as a percentage of the control signal.

Consider `NCCNc1ncc(C(N)=O)c(Nc2cccc(C(F)(F)F)c2)n1`, for which the residual activity in assay [1] was 54%; in assay [2], 104%; in [3], 66%; in [4] it was 115%; in assay [5], 77%; in assay [6] it was 74%. The residual activity was found to be 34% in assay [7], 51% in [8], 142% in assay [9] and 55% in assay [10].

With `O=C1Nc2ccccc2/C1=C\c1c(Cl)[nH]c2ccccc12`, the residual activity is 43% in [1], 74% in [11] and 69% in assay [8].

As to `Nc1ncnc2c1cnn2-c1ccccc1`, the residual activity in [12] amounted to 92%; in [13] it was 88%; in assay [14] it was 76%; in [3], 85%; in [15], 97%; in [16] it was 86%. For the same compound, the residual activity in assay [17] was found to be 93%; in assay [18], 84%; in assay [8], 84%; in assay [9], 135%; in [10], 93%; in assay [19] it was 102%.

As to `COc1ccc(CNC(=O)Nc2ncc([N+](=O)[O-])s2)cc1`, the residual activity in assay [1] was 59%; in [2] it was 111%; in assay [3], 113%; in [15] it was 109%; in assay [16], 108%; in [18], 103%. Also, the residual activity in assay [20] was found to be 72%; in assay [8], 78%.

For `CCOC(=O)c1c(C)[nH]c(/C=C2\C(=O)Nc3ccccc32)c1C`, the residual activity in [1] is 85%; in assay [2], 96%; in [3], 88%; in assay [4] it was 93%; in [5], 96%; in [6] it was 84%. The residual activity in [7] came out at 93%; in assay [17] it was 94%; in assay [18], 99%; in assay [20], 97%; in [8], 49%; in assay [9], 93%. The figures for the residual activity in assay [10] and in assay [19] were 81% and 79%, respectively.

Consider `O=C1Cc2c([nH]c3ccc(Br)cc23)-c2ccccc2N1`, for which the residual activity is 31% in assay [1]; 95% in [4]; 93% in [6]; 81% in assay [7]; 94% in assay [17]; 68% in [18]. The residual activity amounted to 81% in assay [20], 36% in [8], 82% in [10] and 83% in assay [19].

Consider `O=c1cc(N2CCOCC2)oc2c(-c3ccccc3)cccc12`, for which the residual activity in assay [1] turned out to be 55%; in assay [10], 75%.

For `O=C1NC(=O)C(c2cn(CCCn3ccnc3)c3ccccc23)=C1Nc1ccccc1`, the residual activity in assay [1] was determined as 9%; in [2] it was 112%; in [3] it was 103%; in [17] it was 81%; in assay [18], 76%; in [20] it was 45%. The residual activity in assay [8] was determined as 32%; in [9], 135%; in assay [10], 65%.

Consider `Oc1cccc(-c2nc(N3CCOCC3)c3oc4ncccc4c3n2)c1`, for which the residual activity in assay [1] was determined as 67%; in assay [12], 82%; in assay [11], 91%; in [9], 128%; in assay [10] it was 84%.

On to `COc1ccc(-c2cnc3c(-c4ccsc4)cnn3c2)cc1`, for which the residual activity is 85% in [1]; 91% in assay [2]; 90% in [3]; 100% in [15]; 95% in assay [16]; 91% in assay [4]. Besides, the residual activity was 98% in assay [17], 84% in assay [18], 124% in assay [20] and 94% in assay [8].

(Values after ChEMBL document CHEMBL2218924, “A broad activity screen in support of a chemogenomic map for kinase signalling research and drug discovery” (Biochem J, 2013).)
